# According to the supplement of paper PMC9023506:
# Where a name gives a salt, the structure may show the parent alone.
# Tested on: Danio rerio larvae (5 dpf)
# Assay: activity during first hour (no stimuli), difference vs DMSO (percentage points (treated minus DMSO)); higher = more of the behaviour than the DMSO vehicle control
# Details: 10 µM; exposure time: 3 h pre-incubation + 3 h imaging
# Experimental: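 5-dpf wild-type zebrafish larvae were imaged in 96-well plates. They were treated with 190 Tocris FDA-approved drugs at 10 µM (1 µl/ml DMSO) for 3 h before and 3 h during imaging at 28.5 °C, 48 larvae per drug. Automated image analysis gave % time moving and optomotor responses. Values are drug group mean minus DMSO vehicle mean (n=844), in percentage points, for 10 behaviours.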
row,Structure (SMILES),activity during first hour
1,O=C(NCC1CCCCN1)c1cc(OCC(F)(F)F)ccc1OCC(F)(F)F (stereo not given) [Flecainide acetate],0.441
2,Cc1ccc(N(CC2=NCCN2)c2cccc(O)c2)cc1 [Phentolamine Mesylate],9.58
3,COc1cc(Nc2c(C#N)cnc3cc(OCCCN4CCN(C)CC4)c(OC)cc23)c(Cl)cc1Cl [Bosutinib],-16.6
4,CCCCC(=O)N(Cc1ccc(-c2ccccc2-c2nnn[nH]2)cc1)[C@H](C(=O)O)C(C)C [Valsartan],4.88
5,CC(C)c1nc(CN(C)C(=O)N[C@H](C(=O)N[C@@H](Cc2ccccc2)C[C@H](O)[C@H](Cc2ccccc2)NC(=O)OCc2cncs2)C(C)C)cs1 [Ritonavir],-0.488
6,O=C1CCc2ccc(OCCCCN3CCN(c4cccc(Cl)c4Cl)CC3)cc2N1 [Aripiprazole],8.28
7,CC(=O)O[C@H]1C(=O)[C@@]2(C)[C@H]([C@H](OC(=O)c3ccccc3)[C@]3(O)C[C@H](OC(=O)[C@H](O)[C@@H](NC(=O)c4ccccc4)c4ccccc4)C(C)=C1C3(C)C)[C@]1(OC(C)=O)CO[C@@H]1C[C@@H]2O [Taxol],1.84
8,CCCc1nc2c(C)cc(-c3nc4ccccc4n3C)cc2n1Cc1ccc(-c2ccccc2C(=O)O)cc1 [Telmisartan],-6.28
9,CNCc1ccc(-c2[nH]c3cc(F)cc4c3c2CCNC4=O)cc1 [Rucaparib camsylate],-13.6
10,CCCN(CCc1cccs1)[C@H]1CCc2c(O)cccc2C1 [Rotigotine hydrochloride],-26.8
11,CC(=O)NC[C@H]1CN(c2ccc(N3CCOCC3)c(F)c2)C(=O)O1 [Linezolid],3.81
12,CC(C)(C)NC(=O)[C@@H]1C[C@@H]2CCCC[C@@H]2CN1C[C@@H](O)[C@H](Cc1ccccc1)NC(=O)[C@H](CC(N)=O)NC(=O)c1ccc2ccccc2n1 [Saquinavir mesylate],-9.81
13,C/C(O)=C(\C#N)C(=O)Nc1ccc(C(F)(F)F)cc1 [Teriflunomide],-8.27
14,O=c1n(CCCN2CCN(c3cccc(Cl)c3)CC2)nc2ccccn12 [Trazodone hydrochloride],-0.623
15,C=CC(=O)N1CCC[C@@H](n2nc(-c3ccc(Oc4ccccc4)cc3)c3c(N)ncnc32)C1 [Ibrutinib],-6.62
16,Nc1cccc2c1CN(C1CCC(=O)NC1=O)C2=O (stereo not given) [Lenalidomide],-5.68
17,Clc1ccc2nsnc2c1NC1=NCCN1 [Tizanidine hydrochloride],-14.2
18,COc1cc2nc(N3CCN(C(=O)c4ccco4)CC3)nc(N)c2cc1OC [Prazosin hydrochloride],-3.12
19,COc1ccc(-c2ccc3cc(C(=O)O)ccc3c2)cc1C12CC3CC(CC(C3)C1)C2 [Adapalene],-0.0907
20,Cc1cc2c(s1)Nc1ccccc1N=C2N1CCN(C)CC1 [Olanzapine],8.05

row,Structure (SMILES),activity during first hour
1,CC(C)CN(C[C@@H](O)[C@H](Cc1ccccc1)NC(=O)O[C@H]1CO[C@H]2OCC[C@H]21)S(=O)(=O)c1ccc(N)cc1 [Darunavir],12.6
2,N[C@@H]1[C@H]2CN(c3nc4c(cc3F)c(=O)c(C(=O)O)cn4-c3ccc(F)cc3F)C[C@@H]12 [Trovafloxacin mesylate],5.81
3,Clc1ccc(COC(Cn2ccnc2)c2ccc(Cl)cc2Cl)c(Cl)c1 (stereo not given) [Miconazole nitrate],-18.4
4,OCCOCCN1CCN(C2=Nc3ccccc3Sc3ccccc32)CC1 [Quetiapine hemifumarate],12.9
5,CC(C)Nc1cccnc1N1CCN(C(=O)c2cc3cc(NS(C)(=O)=O)ccc3[nH]2)CC1 [Delavirdine mesylate],-1.59
6,CCC(C)(C)C(=O)O[C@H]1C[C@@H](C)C=C2C=C[C@H](C)[C@H](CC[C@@H]3C[C@@H](O)CC(=O)O3)[C@H]21 [Simvastatin],7.12
7,C[C@H]1O[C@H](O[C@H]2[C@H](O)[C@@H](O)[C@@H](O[C@H]3[C@H](O)[C@@H](O)C(O)O[C@@H]3CO)O[C@@H]2CO)[C@H](O)[C@@H](O)[C@@H]1N[C@H]1C=C(CO)[C@@H](O)[C@H](O)[C@H]1O (stereo not given in full) [Acarbose],-0.41
8,O=C(O[C@@H]1C[C@@H]2C[C@H]3C[C@H](C1)N2CC3=O)c1c[nH]c2ccccc12 [Dolasetron mesylate],-1.16
9,Cc1ccsc1C(=CCCN1CCC[C@@H](C(=O)O)C1)c1sccc1C [Tiagabine hydrochloride],7.01
10,CS(=O)(=O)CCNCc1ccc(-c2ccc3ncnc(Nc4ccc(OCc5cccc(F)c5)c(Cl)c4)c3c2)o1 [Lapatinib],-5.32
11,CCCCC1=NC2(CCCC2)C(=O)N1Cc1ccc(-c2ccccc2-c2nnn[nH]2)cc1 [Irbesartan],3.29
12,Nc1nc(F)nc2c1ncn2[C@@H]1O[C@H](CO)[C@@H](O)[C@@H]1O [Fludarabine],3.66
13,Cc1nc(-c2ccc(OCC(C)C)c(C#N)c2)sc1C(=O)O [Febuxostat],-0.179
14,CN(C)CCC[C@@]1(c2ccc(F)cc2)OCc2cc(C#N)ccc21 [Escitalopram oxalate],-24.4
15,O=C(c1ccc(OCCN2CCCCC2)cc1)c1c(-c2ccc(O)cc2)sc2cc(O)ccc12 [Raloxifene hydrochloride],-5.98
16,NC(=O)OCC(COC(N)=O)c1ccccc1 [Felbamate],-2.12
17,NS(=O)(=O)c1cc2c(cc1Cl)NC(C1CC3C=CC1C3)NS2(=O)=O (stereo not given) [Cyclothiazide],0.422
18,CCN(CC)CCNC(=O)c1c(C)[nH]c(/C=C2\C(=O)Nc3ccc(F)cc32)c1C [Sunitinib malate],-14.4
19,N#Cc1ccc(C(c2ccc(C#N)cc2)n2cncn2)cc1 [Letrozole],-3.63
20,CN(C)CCc1c[nH]c2ccc(Cn3cncn3)cc12 [Rizatriptan benzoate],-2.37
